Experimental data from publication PMC7862700, “An all-to-all approach to the identification of sequence-specific readers for epigenetic DNA modifications on cytosine”.

Assays:
Test in all cases: DAPPL (digital affinity profiling via proximity ligation, sequencing); 10 mM Tris-HCl pH 7.5, 50 mM NaCl, 1 mM DTT, 4% glycerol, room temperature, 30 min; GST-TFs on glutathione beads, 16-mer random dsDNA library, 0.1% formaldehyde crosslink after washing; high values mean tight binding
FEV = molecular target: T1, FEV (Homo sapiens, UniProt Q99581 1-238); conditions: protein: recombinant; tags: N-terminal GST; dsDNA, one strand shown
T1 sequence: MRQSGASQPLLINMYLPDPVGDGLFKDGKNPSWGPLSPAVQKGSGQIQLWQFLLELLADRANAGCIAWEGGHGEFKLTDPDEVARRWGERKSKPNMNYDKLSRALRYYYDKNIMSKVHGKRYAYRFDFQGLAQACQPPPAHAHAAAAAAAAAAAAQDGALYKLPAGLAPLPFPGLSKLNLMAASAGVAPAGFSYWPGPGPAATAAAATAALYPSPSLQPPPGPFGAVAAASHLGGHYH
Summary of the method: (§1)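 Sequencing on an Illumina NextSeq500 followed washing, crosslinking with 0.1% formaldehyde, proximity ligation (BsaI/T4 ligase, 1 h, 37 °C) and PCR amplification of pools that had been incubated for 30 min at room temperature with 200 nmole of a random double-stranded 16-mer DNA library in Tris/NaCl/DTT/glycerol buffer. Each pool held DNA-barcoded human transcription factors, expressed in yeast as GST fusions and captured on glutathione beads, plus a tag-only sample. Binding signal is a hexamer's read frequency for a factor divided by its frequency in the tag-only sample.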

ETV5 = ETV5 (Homo sapiens, UniProt P41161 1-510); conditions: protein: recombinant; tags: N-terminal GST; dsDNA, one strand shown
Summary of the method: as §1

HSF1 = HSF1 (Homo sapiens, UniProt Q00613 1-529); conditions: protein: recombinant; tags: N-terminal GST; chain copies: 3; dsDNA, one strand shown
Summary of the method: as §1

SPIC = molecular target: T2, SPIC (Homo sapiens, UniProt Q8N5J4 1-248); conditions: protein: recombinant; tags: N-terminal GST; dsDNA, one strand shown
T2 sequence: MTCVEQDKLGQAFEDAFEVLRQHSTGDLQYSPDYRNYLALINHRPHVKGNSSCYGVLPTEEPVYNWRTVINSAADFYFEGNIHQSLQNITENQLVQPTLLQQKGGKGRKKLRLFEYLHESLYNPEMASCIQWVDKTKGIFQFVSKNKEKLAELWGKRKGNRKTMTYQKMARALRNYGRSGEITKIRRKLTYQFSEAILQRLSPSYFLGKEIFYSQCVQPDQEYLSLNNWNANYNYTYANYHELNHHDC
Summary of the method: as §1

ELF4 = ELF4 (Homo sapiens, UniProt Q99607 1-663); conditions: protein: recombinant; tags: N-terminal GST; dsDNA, one strand shown
Summary of the method: as §1

ELK4 = molecular target: T3, ELK4 (Homo sapiens, UniProt P28324-2 1-405); conditions: protein: recombinant; tags: N-terminal GST; dsDNA, one strand shown
T3 sequence: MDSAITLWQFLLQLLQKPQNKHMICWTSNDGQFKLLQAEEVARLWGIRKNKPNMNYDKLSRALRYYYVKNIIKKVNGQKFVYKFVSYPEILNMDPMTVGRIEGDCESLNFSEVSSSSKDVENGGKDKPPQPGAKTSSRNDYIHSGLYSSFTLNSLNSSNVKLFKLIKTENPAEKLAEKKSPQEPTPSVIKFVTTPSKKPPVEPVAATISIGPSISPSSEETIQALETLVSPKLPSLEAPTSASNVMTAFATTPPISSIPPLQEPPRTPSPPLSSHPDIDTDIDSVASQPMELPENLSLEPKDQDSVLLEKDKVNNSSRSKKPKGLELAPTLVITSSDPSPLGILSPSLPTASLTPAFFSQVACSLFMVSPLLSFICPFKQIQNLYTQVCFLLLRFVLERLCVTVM
Summary of the method: as §1

ETV2 = molecular target: T4, ETV2 (Homo sapiens, UniProt O00321 1-342); conditions: protein: recombinant; tags: N-terminal GST; dsDNA, one strand shown
T4 sequence: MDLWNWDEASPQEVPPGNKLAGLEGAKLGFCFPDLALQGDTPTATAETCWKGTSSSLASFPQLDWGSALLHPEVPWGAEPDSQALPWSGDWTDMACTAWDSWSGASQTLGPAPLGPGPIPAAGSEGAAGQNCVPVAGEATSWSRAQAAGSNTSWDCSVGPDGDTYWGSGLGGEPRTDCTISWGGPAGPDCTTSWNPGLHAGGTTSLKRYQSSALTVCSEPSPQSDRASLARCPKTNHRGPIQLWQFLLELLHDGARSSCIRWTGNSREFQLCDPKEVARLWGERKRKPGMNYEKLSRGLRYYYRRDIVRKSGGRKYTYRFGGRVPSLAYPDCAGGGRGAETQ
Summary of the method: as §1

ELF3 = molecular target: T5, ELF3 (Homo sapiens, UniProt P78545 1-371); conditions: protein: recombinant; tags: N-terminal GST; dsDNA, one strand shown
T5 sequence: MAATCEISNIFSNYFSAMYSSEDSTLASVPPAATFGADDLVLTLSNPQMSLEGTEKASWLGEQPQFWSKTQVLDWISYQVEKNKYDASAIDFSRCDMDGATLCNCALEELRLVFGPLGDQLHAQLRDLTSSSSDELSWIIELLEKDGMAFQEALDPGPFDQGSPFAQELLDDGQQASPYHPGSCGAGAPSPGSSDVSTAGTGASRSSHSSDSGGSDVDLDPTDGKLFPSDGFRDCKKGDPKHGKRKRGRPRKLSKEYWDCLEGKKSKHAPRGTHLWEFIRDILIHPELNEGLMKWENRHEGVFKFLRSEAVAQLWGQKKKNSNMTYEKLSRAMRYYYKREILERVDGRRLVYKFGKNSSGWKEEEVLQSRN
Summary of the method: as §1

ETV1 = ETV1 (Homo sapiens, UniProt P50549 1-477); conditions: protein: recombinant; tags: N-terminal GST; dsDNA, one strand shown
Summary of the method: as §1

ERF = molecular target: T6, ERF (Homo sapiens, UniProt P50548 1-548); conditions: protein: recombinant; tags: N-terminal GST; dsDNA, one strand shown
T6 sequence: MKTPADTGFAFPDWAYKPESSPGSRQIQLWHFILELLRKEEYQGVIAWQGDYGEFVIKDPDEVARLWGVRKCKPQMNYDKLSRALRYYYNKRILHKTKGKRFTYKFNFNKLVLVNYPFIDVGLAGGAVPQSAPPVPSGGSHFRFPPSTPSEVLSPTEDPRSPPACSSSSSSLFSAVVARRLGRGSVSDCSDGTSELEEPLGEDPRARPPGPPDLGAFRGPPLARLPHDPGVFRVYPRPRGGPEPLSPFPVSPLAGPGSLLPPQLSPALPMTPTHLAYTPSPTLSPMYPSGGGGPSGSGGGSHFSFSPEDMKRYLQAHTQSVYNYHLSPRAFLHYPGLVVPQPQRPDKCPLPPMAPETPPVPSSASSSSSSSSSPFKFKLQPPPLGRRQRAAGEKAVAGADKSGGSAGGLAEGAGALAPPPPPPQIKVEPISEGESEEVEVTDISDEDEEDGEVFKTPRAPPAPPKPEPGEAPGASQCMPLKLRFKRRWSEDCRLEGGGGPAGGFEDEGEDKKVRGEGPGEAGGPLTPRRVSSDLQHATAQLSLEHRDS
Summary of the method: as §1

ETV3L = molecular target: T7, ETV3L (Homo sapiens, UniProt Q6ZN32 1-361); conditions: protein: recombinant; tags: N-terminal GST; dsDNA, one strand shown
T7 sequence: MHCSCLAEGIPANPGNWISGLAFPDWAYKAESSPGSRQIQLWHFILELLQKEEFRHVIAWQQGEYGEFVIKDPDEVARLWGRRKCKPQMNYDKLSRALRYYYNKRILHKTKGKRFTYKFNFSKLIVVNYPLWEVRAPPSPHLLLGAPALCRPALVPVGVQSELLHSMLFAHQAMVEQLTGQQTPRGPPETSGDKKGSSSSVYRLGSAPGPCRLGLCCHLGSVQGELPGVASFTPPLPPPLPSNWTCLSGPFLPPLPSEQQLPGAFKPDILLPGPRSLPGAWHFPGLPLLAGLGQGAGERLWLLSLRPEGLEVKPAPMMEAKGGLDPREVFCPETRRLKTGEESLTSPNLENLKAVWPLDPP
Summary of the method: as §1

ETS2 = molecular target: T8, ETS2 (Homo sapiens, UniProt P15036 1-469); conditions: protein: recombinant; tags: N-terminal GST; dsDNA, one strand shown
T8 sequence: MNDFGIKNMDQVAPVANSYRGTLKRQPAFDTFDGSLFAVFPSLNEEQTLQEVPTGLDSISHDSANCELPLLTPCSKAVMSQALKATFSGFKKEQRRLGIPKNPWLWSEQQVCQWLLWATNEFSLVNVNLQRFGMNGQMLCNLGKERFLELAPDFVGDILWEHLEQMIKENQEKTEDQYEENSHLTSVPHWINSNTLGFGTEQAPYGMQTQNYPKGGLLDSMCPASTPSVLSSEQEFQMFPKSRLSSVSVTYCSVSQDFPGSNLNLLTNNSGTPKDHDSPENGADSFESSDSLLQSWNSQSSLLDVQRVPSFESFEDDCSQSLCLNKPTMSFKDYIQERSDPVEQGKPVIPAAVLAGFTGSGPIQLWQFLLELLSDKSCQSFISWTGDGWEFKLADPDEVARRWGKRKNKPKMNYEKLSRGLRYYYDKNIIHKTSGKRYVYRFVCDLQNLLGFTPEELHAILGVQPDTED
Summary of the method: as §1

SPDEF = molecular target: T9, SPDEF (Homo sapiens, UniProt O95238 1-335); conditions: protein: recombinant; tags: N-terminal GST; dsDNA, one strand shown
T9 sequence: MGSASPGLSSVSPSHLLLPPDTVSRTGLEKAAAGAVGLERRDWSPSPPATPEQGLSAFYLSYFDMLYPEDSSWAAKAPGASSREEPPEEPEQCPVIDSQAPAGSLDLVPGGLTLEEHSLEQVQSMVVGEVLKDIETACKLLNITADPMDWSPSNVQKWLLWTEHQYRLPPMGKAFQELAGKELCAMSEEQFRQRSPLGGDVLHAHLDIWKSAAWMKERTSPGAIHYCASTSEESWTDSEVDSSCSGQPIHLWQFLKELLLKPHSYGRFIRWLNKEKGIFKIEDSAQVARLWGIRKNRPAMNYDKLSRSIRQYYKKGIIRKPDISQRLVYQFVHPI
Summary of the method: as §1

ETV7 = molecular target: T10, ETV7 (Homo sapiens, UniProt Q9Y603 1-341); conditions: protein: recombinant; tags: N-terminal GST; dsDNA, one strand shown
T10 sequence: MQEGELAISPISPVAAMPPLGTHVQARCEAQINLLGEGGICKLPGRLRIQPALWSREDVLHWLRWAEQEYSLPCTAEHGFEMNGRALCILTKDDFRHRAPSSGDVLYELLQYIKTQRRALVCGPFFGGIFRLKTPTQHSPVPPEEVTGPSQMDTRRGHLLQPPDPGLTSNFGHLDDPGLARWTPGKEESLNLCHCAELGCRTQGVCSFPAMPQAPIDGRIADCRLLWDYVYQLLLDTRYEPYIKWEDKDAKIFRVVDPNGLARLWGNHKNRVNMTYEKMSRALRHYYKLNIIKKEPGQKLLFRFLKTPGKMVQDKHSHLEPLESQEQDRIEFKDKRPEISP
Summary of the method: as §1

ELF5 = molecular target: T11, ELF5 (Homo sapiens, UniProt Q9UKW6-2 1-255); conditions: protein: recombinant; tags: N-terminal GST; dsDNA, one strand shown
T11 sequence: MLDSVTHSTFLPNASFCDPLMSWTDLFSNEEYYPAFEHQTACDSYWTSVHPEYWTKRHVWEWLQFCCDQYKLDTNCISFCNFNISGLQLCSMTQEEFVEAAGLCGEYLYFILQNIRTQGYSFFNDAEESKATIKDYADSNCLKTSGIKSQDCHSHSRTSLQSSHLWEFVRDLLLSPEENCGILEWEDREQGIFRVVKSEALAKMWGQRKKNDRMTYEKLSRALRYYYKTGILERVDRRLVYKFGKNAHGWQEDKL
Summary of the method: as §1

ETV3 = molecular target: T12, ETV3 (Homo sapiens, UniProt P41162-2 1-143); conditions: protein: recombinant; tags: N-terminal GST; dsDNA, one strand shown
T12 sequence: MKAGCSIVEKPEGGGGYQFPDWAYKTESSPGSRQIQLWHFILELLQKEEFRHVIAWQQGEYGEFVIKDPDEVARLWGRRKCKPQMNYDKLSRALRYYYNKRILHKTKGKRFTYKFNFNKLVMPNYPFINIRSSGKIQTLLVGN
Summary of the method: as §1

ETV6 = ETV6 (Homo sapiens, UniProt P41212 1-452); conditions: protein: recombinant; tags: N-terminal GST; dsDNA, one strand shown
Summary of the method: as §1

Sequence of ELF4 (Q99607 whole entry): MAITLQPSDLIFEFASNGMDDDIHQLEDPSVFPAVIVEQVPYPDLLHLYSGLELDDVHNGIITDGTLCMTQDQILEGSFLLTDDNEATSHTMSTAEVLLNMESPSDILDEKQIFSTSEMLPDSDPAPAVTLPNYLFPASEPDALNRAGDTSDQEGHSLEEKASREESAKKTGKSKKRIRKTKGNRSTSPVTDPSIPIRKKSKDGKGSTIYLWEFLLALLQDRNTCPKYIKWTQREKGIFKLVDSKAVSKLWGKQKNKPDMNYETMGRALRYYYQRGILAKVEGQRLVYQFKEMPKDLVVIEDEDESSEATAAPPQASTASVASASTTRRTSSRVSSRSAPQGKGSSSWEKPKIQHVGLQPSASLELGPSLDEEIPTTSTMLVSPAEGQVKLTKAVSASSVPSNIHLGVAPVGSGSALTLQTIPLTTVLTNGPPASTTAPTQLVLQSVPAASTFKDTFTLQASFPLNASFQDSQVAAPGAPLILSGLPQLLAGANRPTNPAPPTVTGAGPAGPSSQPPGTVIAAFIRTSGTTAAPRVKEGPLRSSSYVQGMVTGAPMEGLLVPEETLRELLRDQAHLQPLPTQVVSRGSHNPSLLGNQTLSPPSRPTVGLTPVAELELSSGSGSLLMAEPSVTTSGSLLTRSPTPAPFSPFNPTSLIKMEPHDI
Sequence of ETV5 (P41161 whole entry): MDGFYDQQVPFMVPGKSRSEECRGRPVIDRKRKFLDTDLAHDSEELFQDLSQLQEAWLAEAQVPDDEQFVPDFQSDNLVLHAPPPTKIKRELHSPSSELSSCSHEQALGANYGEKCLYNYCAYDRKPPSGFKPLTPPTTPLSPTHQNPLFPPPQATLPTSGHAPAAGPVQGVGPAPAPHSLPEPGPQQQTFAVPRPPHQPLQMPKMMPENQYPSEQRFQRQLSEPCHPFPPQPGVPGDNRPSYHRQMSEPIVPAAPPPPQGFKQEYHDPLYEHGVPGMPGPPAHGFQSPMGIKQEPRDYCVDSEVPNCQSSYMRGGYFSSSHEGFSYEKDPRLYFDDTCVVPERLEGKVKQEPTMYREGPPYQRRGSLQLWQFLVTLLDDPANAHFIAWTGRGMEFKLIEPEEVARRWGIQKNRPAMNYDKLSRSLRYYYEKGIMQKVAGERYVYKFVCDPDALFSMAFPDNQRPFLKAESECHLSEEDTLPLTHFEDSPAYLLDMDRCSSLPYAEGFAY
Sequence of ETV6 (P41212 whole entry): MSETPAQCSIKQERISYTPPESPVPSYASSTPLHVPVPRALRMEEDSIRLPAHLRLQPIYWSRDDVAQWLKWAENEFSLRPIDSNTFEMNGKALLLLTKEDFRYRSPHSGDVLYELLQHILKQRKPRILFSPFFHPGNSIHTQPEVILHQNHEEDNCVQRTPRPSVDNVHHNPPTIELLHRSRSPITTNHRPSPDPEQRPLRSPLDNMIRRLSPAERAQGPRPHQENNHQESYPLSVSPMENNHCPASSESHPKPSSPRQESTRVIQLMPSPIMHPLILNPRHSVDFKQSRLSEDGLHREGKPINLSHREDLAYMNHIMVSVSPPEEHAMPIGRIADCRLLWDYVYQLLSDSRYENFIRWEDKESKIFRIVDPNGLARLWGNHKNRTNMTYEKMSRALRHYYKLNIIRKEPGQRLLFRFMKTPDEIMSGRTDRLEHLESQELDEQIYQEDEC
Sequence of ETV1 (P50549 whole entry): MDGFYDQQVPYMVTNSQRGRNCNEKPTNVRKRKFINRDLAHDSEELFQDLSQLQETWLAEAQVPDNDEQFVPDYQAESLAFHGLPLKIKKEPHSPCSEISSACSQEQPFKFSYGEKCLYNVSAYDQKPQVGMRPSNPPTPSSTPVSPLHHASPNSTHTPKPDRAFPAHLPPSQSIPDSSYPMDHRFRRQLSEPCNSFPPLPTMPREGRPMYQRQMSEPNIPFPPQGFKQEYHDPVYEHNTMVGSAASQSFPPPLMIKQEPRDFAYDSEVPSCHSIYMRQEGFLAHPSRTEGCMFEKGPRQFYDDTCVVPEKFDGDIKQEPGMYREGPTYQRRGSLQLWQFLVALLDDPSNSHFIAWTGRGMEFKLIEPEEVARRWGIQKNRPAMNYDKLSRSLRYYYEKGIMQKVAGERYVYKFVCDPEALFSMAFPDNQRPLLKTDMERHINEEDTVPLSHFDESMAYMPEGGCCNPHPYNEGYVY
Sequence of HSF1 (Q00613 whole entry): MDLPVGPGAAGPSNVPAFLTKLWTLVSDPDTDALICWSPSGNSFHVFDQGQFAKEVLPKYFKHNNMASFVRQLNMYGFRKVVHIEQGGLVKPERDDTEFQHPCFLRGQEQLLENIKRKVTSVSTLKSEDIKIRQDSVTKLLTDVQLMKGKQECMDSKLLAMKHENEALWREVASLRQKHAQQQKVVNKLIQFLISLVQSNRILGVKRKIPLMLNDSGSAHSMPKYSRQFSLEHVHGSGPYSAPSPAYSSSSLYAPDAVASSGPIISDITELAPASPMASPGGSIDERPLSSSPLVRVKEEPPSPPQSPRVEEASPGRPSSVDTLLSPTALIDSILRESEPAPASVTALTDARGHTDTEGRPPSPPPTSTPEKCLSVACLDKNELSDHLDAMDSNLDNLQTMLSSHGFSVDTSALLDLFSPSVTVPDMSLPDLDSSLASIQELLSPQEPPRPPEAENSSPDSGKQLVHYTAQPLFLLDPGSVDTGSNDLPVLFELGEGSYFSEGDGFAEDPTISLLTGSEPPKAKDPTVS

## GTTCCC
FEV
  binding signal: 1.27 fold enrichment (6-mer frequency, TF over GST control)
ETV5
  binding signal: 1.22 fold enrichment (6-mer frequency, TF over GST control)
HSF1
  binding signal: 1.26 fold enrichment (6-mer frequency, TF over GST control)
SPIC
  binding signal: 1.38 fold enrichment (6-mer frequency, TF over GST control)
ELF4
  binding signal: 1.36 fold enrichment (6-mer frequency, TF over GST control)
ELK4
  binding signal: 1.19 fold enrichment (6-mer frequency, TF over GST control)
ETV2
  binding signal: 1.12 fold enrichment (6-mer frequency, TF over GST control)
ELF3
  binding signal: 1.23 fold enrichment (6-mer frequency, TF over GST control)
ETV1
  binding signal: 1.39 fold enrichment (6-mer frequency, TF over GST control)
ERF
  binding signal: 1.31 fold enrichment (6-mer frequency, TF over GST control)
ETV3L
  binding signal: 1.22 fold enrichment (6-mer frequency, TF over GST control)
ETS2
  binding signal: 1.28 fold enrichment (6-mer frequency, TF over GST control)
SPDEF
  binding signal: 1.29 fold enrichment (6-mer frequency, TF over GST control)
ETV7
  binding signal: 1.3 fold enrichment (6-mer frequency, TF over GST control)
ELF5
  binding signal: 1.48 fold enrichment (6-mer frequency, TF over GST control)
ETV3
  binding signal: 1.31 fold enrichment (6-mer frequency, TF over GST control)
ETV6
  binding signal: 1.28 fold enrichment (6-mer frequency, TF over GST control)
